88 molecules from PubChem BioAssay AID434962 (The Scripps Research Institute Molecular Screening Center, 2010) can be followed below.

One may read the inhibition as the relative decrease from the control value, in per cent.

Molecules are shown by their SMILES. Screen size: about 320,000 compounds; about 1,300 (0.41%) were called active. The sample holds actives, similar compounds and a random draw of the others, so the mix is not that of the screen.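 Rule for the calls: active = percent inhibition above the average of all tested compounds plus 3 SD, set per screening campaign (cut at about 16% in these data); inactive = the rest.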

The target in the experiment is Insulin-degrading enzyme (Homo sapiens) (UniProt P14735). In words: cellular IDE Abeta-cleavage inhibition – fluorescence polarization, HEK cells, FAbetaB substrate, primary screen (AID 434962).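 Note: IDE supplied by intact live HEK cells; FP after avidin binding of uncleaved biotin substrate so inhibition keeps polarization high; 0% = DMSO wells and 100% = 60 µM reference IDE inhibitor Ii1.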 The following applies: at 5.59 µM, active compounds read high. (In general: Polarisation of emitted light reports the rotation of a fluorescent probe.)
Chain of Insulin-degrading enzyme (Homo sapiens) (P14735 whole entry, looked up): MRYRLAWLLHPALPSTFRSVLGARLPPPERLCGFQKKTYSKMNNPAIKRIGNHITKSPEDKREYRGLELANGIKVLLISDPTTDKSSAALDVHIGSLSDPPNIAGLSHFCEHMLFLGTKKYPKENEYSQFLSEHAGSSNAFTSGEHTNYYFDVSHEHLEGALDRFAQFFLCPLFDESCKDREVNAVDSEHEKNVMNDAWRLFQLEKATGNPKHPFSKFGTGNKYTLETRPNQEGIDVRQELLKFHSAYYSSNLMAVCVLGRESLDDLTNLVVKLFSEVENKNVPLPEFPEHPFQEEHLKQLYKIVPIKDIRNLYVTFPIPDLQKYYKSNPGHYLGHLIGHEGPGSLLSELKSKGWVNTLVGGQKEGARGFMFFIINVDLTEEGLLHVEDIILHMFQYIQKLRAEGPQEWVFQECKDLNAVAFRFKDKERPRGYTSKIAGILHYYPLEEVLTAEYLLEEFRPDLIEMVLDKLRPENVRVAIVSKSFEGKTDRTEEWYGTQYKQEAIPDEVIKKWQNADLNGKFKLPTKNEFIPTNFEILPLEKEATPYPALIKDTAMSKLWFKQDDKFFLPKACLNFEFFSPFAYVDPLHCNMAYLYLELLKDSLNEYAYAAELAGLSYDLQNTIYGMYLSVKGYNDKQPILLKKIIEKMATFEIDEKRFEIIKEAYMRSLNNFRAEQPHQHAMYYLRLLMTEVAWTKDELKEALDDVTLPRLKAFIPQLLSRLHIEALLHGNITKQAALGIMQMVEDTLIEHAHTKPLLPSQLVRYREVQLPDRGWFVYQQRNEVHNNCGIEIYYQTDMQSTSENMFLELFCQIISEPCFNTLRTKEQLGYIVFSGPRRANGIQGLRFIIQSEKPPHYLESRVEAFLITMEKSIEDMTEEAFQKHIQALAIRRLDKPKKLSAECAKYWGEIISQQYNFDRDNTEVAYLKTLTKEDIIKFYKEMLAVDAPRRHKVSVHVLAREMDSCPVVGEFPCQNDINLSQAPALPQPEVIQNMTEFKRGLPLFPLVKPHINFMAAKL
`CCOc1cc(/C=C2/C(=N)N3OC(C)=CC3=NC2=O)ccc1OC`: the inhibition is 0.06% (inactive).
For `CN(C)/C=C1/Nc2ccccc2C1=O`, the inhibition is 1.5% (inactive).
For `COc1ccc(N=C(C)c2sc3ccccc3c2O)cc1`, the inhibition is 41.2% (active).
Next, `Cc1[nH]c2ccccc2c1/C=C(/C#N)C(=O)NC(C)C`: -1.7% (inactive); `CCn1c(C)c(C)c2cc(C(=O)N3CCN(c4cccc(C)c4C)CC3)ccc21`: -0.11% (inactive).
Next, `O=C(CCc1nnc(Cc2ccc3c(c2)OCO3)o1)NCCc1ccccc1Cl`: 0.48% (inactive); `O=C(CCc1ccc(S(=O)(=O)N2CCOCC2)cc1)Nc1ccc2ccccc2c1`: 26.8% (active); `O=S1(=O)CC(NCc2ccccc2)C(Nc2ccc(Cl)cc2)C1` (stereo not drawn): 0.58% (inactive).
With `COc1ccc(OCCCn2cccc2/C=C2/C(=N)N3OC(C)=CC3=NC2=O)cc1` the figure was 1.48% (inactive).
Take `O=C1N/C(=C/c2cccs2)C(=O)N1Cc1ccc(F)cc1`: the inhibition was -2.86% (inactive).
For the molecule `Cc1cc(OCCCC(=O)NCCN2C(=O)S/C(=C\c3cccnc3)C2=O)ccc1Cl`, the inhibition was 3.84% (inactive).
Take `Cc1ccc(NC(=S)NC(=O)c2ccc(-c3ccccc3)cc2)cc1`: the inhibition was 0.29% (inactive).
With `CCOC(=O)C(CC)/C(C)=N\NC(=O)c1cccc(C)c1` (stereo not drawn) the figure was -1% (inactive); with `COc1cc(/C=C2\C(=N)N3N=C(CC(=O)N4CCOCC4)SC3=NC2=O)cc(OC)c1OC`, -4.67% (inactive); with `COc1ccccc1C(=O)OCC(=O)Nc1cccc(S(=O)(=O)NC2=NCCCCC2)c1`, 0.13% (inactive).
Turning to `O=C(N/N=C/c1ccc(OC(=O)c2ccccc2Cl)cc1)c1ccc(O)cc1`, the inhibition was 17.1% (active).
`Cn1c(NC(=O)c2ccco2)c(-c2ccccc2Cl)c(=O)c2ccccc21`: the inhibition was -1.57% (inactive).
Next, `Cc1nnc(Sc2nc3c(c(=O)[nH]c(=O)n3C)n2Cc2ccccc2)s1`: 1.7% (inactive); `O=C(COc1ccc(/C=N/NC(=O)c2ccc(O)cc2)cc1)Nc1ccc([N+](=O)[O-])cc1`: 0.35% (inactive); `Cc1cccc2sc(N(CCCN(C)C)C(=O)CCS(=O)(=O)c3ccccc3)nc12`: 1.58% (inactive).
Next, `COc1ccc(C)cc1NC(=O)c1cc(-c2ccccc2)nc2c1cnn2C(C)C`: 1.05% (inactive); `NC(=O)c1c(Nc2nc3c(F)cccc3s2)sc2c1CCCC2`: 24.3% (active).
In the case of `CCCn1c(N)c(C(=O)CSc2nc3ccccc3c(=O)n2-c2ccc(OC)cc2)c(=O)[nH]c1=O`, the inhibition is -10.9% (inactive).
As for `Cc1ccc(C)c(NC(=O)c2cc(-c3cc(C)cc(C)c3O)n[nH]2)c1`, the inhibition is -3.27% (inactive).
For the molecule `Cc1ccc(Br)c(NS(=O)(=O)c2cccc(C(=O)N3CCNC(=O)C3)c2)c1`, the inhibition is -0.69% (inactive).
Take `COc1ccc2nc3n(c(=O)c2c1)-c1ccc(Cl)cc1C(=O)NC3Cc1ccccc1` (stereo not drawn): the inhibition is 4.46% (inactive).
Next, `Fc1ccc2[nH]c3c(N4CCSCC4)ncnc3c2c1`: 17.6% (active); `COc1ccc(-c2[nH]ncc2/C=N/NC(=O)c2cc(Br)ccc2O)c(OC)c1`: 1.62% (inactive); `O=C(/C=C/c1ccc2c(c1)OCCO2)c1ccc(O)cc1`: -0.89% (inactive).
With `COc1c(Br)cc2c(C)c(C(=O)N3CCOCC3)oc2c1Br` the figure was 3.66% (inactive); with `Cc1ccc(C(=O)c2ccc(N3CCN(C)CC3)c([N+](=O)[O-])c2)cc1`, -2.73% (inactive); with `COc1cccc(CNC(=O)COc2cc(O)c3c(c2)OC(C)(C)CC3=O)c1`, 0.91% (inactive).
In the case of `Cc1ccccc1CSc1nnc(-c2ccccc2)c(=O)[nH]1`, the inhibition was 0.38% (inactive).
With `O=C(Cn1nnc2ccccc2c1=O)Nc1cc(C(F)(F)F)ccc1N1CCOCC1` the figure was 6.97% (inactive); with `COc1ccc(NC(=O)C(C)SCc2ccccc2)cc1` (stereo not drawn), -4.67% (inactive).
Next, `CC(=O)c1cc(NC(=O)c2ccccc2)c(=O)oc1/C=C/N(C)C`: 16.3% (active).
Turning to `O=C(NCCC1CCCCN1S(=O)(=O)c1ccccc1)C(=O)NCC1CCCO1` (stereo not drawn), the inhibition was 3.94% (inactive).
With `N#C/C(=C\c1ccc(-c2cccc([N+](=O)[O-])c2)o1)C(=O)NCCN1CCOCC1` the figure was -0.08% (inactive); with `CN1C(C)(C)CC(NC(=O)CCC(=O)NC2CC(C)(C)N(C)C(C)(C)C2)CC1(C)C`, 0.6% (inactive).
Next, `O=C(c1cccnc1)N(c1cc2sc(=O)oc2c2ccccc12)S(=O)(=O)c1ccccc1`: 20.4% (active); `CCOc1ccccc1Nc1ccc2nonc2c1[N+](=O)[O-]`: -3.97% (inactive).
In the case of `CCOc1ccc(NC(=O)c2ccc(NC(=O)C3CCCO3)cc2)cc1` (stereo not drawn), the inhibition was 3.26% (inactive).
With `CCCC1CCC(=NNC(=S)NCCc2ccccc2)CC1` (stereo not drawn) the figure was 1.89% (inactive).
With `CCCc1nc(SCC(=O)Nc2ccc(S(=O)(=O)N(C)C)cc2)c2ccccc2n1` the figure was 38.4% (active); with `COC(=O)c1sccc1-n1cccc1C(=O)C(=O)N1CCCCC1`, -0.4% (inactive); with `Cc1cc2nc3c(=O)n(Cc4ccccc4)c(=O)[nH]c3nc2cc1N`, 20.4% (active).
As for `COc1cc(C(=O)Nc2cc(C(F)(F)F)ccc2-n2cncn2)cc(OC)c1OC`, the inhibition is -10.1% (inactive).
With `Cc1cc(=O)oc2c1ccc1ccccc12` the figure was 7.29% (inactive); with `COc1cc(/C=C2/SC(=S)N(Cc3ccccc3)C2=O)cc(OC)c1O`, 68.4% (active).
On to `Cc1nnc2n1N=C(c1ccc3c(c1)NC(=O)CO3)CS2`, for which the inhibition is 4.61% (inactive).
Next, `Cc1cccc(OCC(O)CN2CCN(CCN3C(=O)c4cccc5cccc(c45)C3=O)CC2)c1C` (stereo not drawn): -8.18% (inactive).
With `COc1ccc(/C=C(\NC(=O)c2ccccc2)C(=O)NCCN2CCOCC2)cc1OC` the figure was 0.14% (inactive); with `COc1ccc(N(C(=O)c2cccnc2)S(=O)(=O)c2ccc(OC)c(OC)c2)cc1`, -4.14% (inactive); with `N#C/C(=C/c1ccc(N2CCCCC2)o1)C(=O)NCCc1c[nH]c2ccccc12`, 151% (active).
Next, `CCc1nc(SCC(=O)NNC(=O)c2ccc(C)cc2)c2ccccc2n1`: 0.32% (inactive); `CC(=O)CC(CC(=O)NC1CCCCC1)c1ccccc1` (stereo not drawn): -6.38% (inactive).
Turning to `O=C1Nc2ccccc2/C1=C/c1ccnc2ccccc12`, the inhibition is 6.65% (inactive).
As to `COCCCNC(=O)/C=C/c1ccc(OCc2c(F)cccc2Cl)cc1`, the inhibition was 11.8% (inactive).
For the molecule `CN(C1CCS(=O)(=O)C1)S(=O)(=O)c1ccc2ccccc2c1` (stereo not drawn), the inhibition was 5.04% (inactive).
Next, `COCCN(Cc1nc(-c2ccc(C(F)(F)F)cc2)no1)C(C)C`: 1.82% (inactive); `CCc1ccc(CNC(=O)C2CC(=O)N(CCc3ccc(C)cc3)C2)cc1` (stereo not drawn): -4.43% (inactive); `Cc1cc(Cl)ccc1OCCCC(=O)NCc1ccncc1`: 22.1% (active).
Next, `C=CCn1c(SCCOc2ccc(OC)cc2)nnc1C(NC(=O)c1ccc(OC)cc1)C(C)C` (stereo not drawn): 0.39% (inactive).
With `Cc1c(NC(=O)C(C)OC(=O)c2cc3c4ccccc4n(C)c3s2)c(=O)n(-c2ccccc2)n1C` (stereo not drawn) the figure was -0.34% (inactive); with `CCOC(=O)CNC(=O)/C(=C\c1ccc(F)cc1)NC(=O)c1ccccc1`, -3% (inactive); with `O=Cc1c(Nc2ccccc2Cl)nc2ccccn2c1=O`, -3.69% (inactive).
Consider `Cc1cc(N2C(=O)C(O)=C(C(=O)c3ccc(C)o3)C2c2ccc(OCc3ccccc3)cc2)no1` (stereo not drawn), for which the inhibition was -9.32% (inactive).
On to `O=C(O)c1ccc2c(c1)C(=O)N(c1ccc(/C=C/C(=O)c3ccccc3)cc1)C2=O`, for which the inhibition was 11.8% (inactive).
With `CC(=O)N(C1=C(Cl)C(=O)c2ccccc2C1=O)c1ccc(C(=O)O)cc1` the figure was 98.9% (active).
Next, `Cc1noc(C)c1S(=O)(=O)N(C)Cc1ccccc1`: 1.11% (inactive); `CCN1C(=S)N[C@@H](CCc2ccccc2)[C@H](C(=O)OC)[C@H]1C`: 0.06% (inactive); `C=CCN1C(=O)C2(OCCCO2)c2cccc(Cl)c21`: 1.02% (inactive).
Turning to `Cc1ccccc1NC(=O)C(C)c1ccc(-c2ccccc2)c(F)c1` (stereo not drawn), the inhibition is 4.53% (inactive).
For the molecule `N#CC1=C(N)Oc2c(sc3ccccc23)C1c1ccco1` (stereo not drawn), the inhibition was 37.7% (active).
For `CC(=O)[C@@]12O[C@@H]1C[C@H]1[C@@H]3CC[C@H]4C[C@@H](O)CC[C@]4(C)[C@H]3CC[C@@]12C`, the inhibition is 0.23% (inactive).
On to `O=C(CCN1C(=O)COc2ccccc21)NCCCN1CCN(c2ccc(F)cc2)CC1`, for which the inhibition was -5.39% (inactive).
Turning to `CCCOC(=O)Cc1c(O)c2ccccc2[nH]c1=O`, the inhibition was 1.56% (inactive).
For the molecule `CCOc1cc(/C=C(\C#N)c2nc(-c3cccs3)c(NC(C)=O)s2)ccc1O`, the inhibition was 11% (inactive).
With `CCOC(=O)Cn1c(=O)oc2cc(S(=O)(=O)N(C)Cc3ccco3)ccc21` the figure was 3.15% (inactive); with `CN(c1ccccc1)c1ccc(/C=c2\s/c(=C(/C#N)C(=O)C(C)(C)C)n(Cc3ccco3)c2=O)cc1`, 31% (active).
For the molecule `Cc1ccc(S(=O)(=O)N2CCN(C(=O)COC(=O)CNC(=O)c3ccc(C(C)(C)C)cc3)CC2)c(C)c1`, the inhibition is 1.73% (inactive).
Next, `Cc1nn(C)cc1C(=O)c1ccccc1`: 16.3% (active); `O=C(CN1C(=O)NC2(CCCCC2)C1=O)NCCc1c[nH]c2ccccc12`: 1.64% (inactive); `Cc1cccc(C)c1NC(=O)COC(=O)c1ccccc1O`: 3.87% (inactive).
Next, `COc1cc(C(=O)NCC(=O)N2CC=C(c3ccccc3)CC2)cc(OC)c1OC`: -2.8% (inactive).
Next, `Cn1c2ccccc2c2cc(/C=C(\NC(=O)c3ccccc3)C(=O)NCC(=O)O)ccc21`: 32.5% (active).
`CCCNC(=O)N1CCN(C(=O)NCCC)CC1`: the inhibition is 4.47% (inactive).
Next, `CC1(C)Cc2cccc(OCC(=O)NCc3ccccc3)c2O1`: 0.56% (inactive).
